Compound activity (PubChem BioAssay)
ELG1 DNA repair: blocks ELG1-dependent DNA repair in HEK293T cells; HEK293T ELG1-luciferase reporter, luminescence, 16 h; DNA damage induced by 5-fluorouridine; Potency, µM (series often up to 46.1 µM), for inactives: at the highest dose activity change, negative = inhibition, actives largely listed as inhibitors; 2.3% of 330,000 active; note: potency is the fitted concentration of half-maximal effect; % is set by controls: 0 for no effect and ±100 for the full control effect; nearly all actives have a fitted effect of over 55% in size
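Step one: seed 2,000 cells per well. Step two: pin-transfer compound or DMSO alongside 5-fluorouridine. Step three: incubate 16 hr, 37 °C, 5% CO2. Step four: add ONE-Glo, wait 30 min, read luminescence.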
BRCA1 expr act: increases BRCA1 expression; MCF7-BRCA1-FFLuc reporter, luminescence, 48 h; response scale: scaled: vehicle 0%, 10 µM genistein 100%; Potency, µM (doses to about 46.1 µM), without a hit: at the top dose activation, actives largely listed as activators; 1.1% of 380,000 active; AID 624202; note: potency is the fitted concentration of half-maximal effect; nearly all actives have a fitted effect of over 80% in size
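Activators of BRCA1 expression were detected as increased firefly luciferase luminescence in engineered MCF7 cells after 48 h compound incubation. Signals were scaled to genistein 10 microM as full activation.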
Nrf2 ARE act: activates Nrf2 signaling; AREc32 ARE-luciferase reporter (MCF7-derived line), luminescence, 24 h; Potency, µM (top dose mostly 46.1 µM), for inactives: at the top dose activation, usual class: activators; 0.31% of 410,000 active; AID 624171; note: potency is the fitted concentration of half-maximal effect; % of control where 0% means no effect; nearly all actives have a fitted effect of over 65% in size
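Each well held 1000 AREc32 cells, which were incubated with compound for 24 hr at 37 deg C after overnight attachment, and ARE reporter activity was quantified by firefly luciferase luminescence.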
IL-2 act: activates IL-2 in a cell-based reporter assay; IL-2 activation reporter assay, cell-based qHTS; stimulated with anti-CD3/CD4/CD28 beads; in transgenic mouse T cells; activation, % (series mostly up to about 46 µM); 0.065% of 360,000 active; in the data active = activation above about 50%; inconclusive = mostly about 30% to 49%; note: 0% is about no effect
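Unstimulated transgenic mouse T cells; 60-min compound exposure; bead-based TCR/CD4/CD28 stimulation; 18 h culture, 37 degrees C; dual fluorescence (EGFP, DsRed) plate cytometry.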
Active calls of the source: *; ? = inconclusive; . = no result shown; [ ] = dose if it differs, or a comment. Most compounds without a hit are left out; they make up all but 3.1% or so of the library. Unless noted, calls come from the whole dose curve; as a rule, active = well fitted curve in the direction sought with a large enough effect; inconclusive = small, poorly fitted or top-dose-only effect, or another doubt; inactive = no such curve, though single readings can be large; an effect the other way counts as inactive or inconclusive.

SMILES	ELG1 DNA repair	BRCA1 expr act	Nrf2 ARE act	IL-2 act
Cc1nnc(N2CCC(C(=O)N3CCCCC3)CC2)c2nn(-c3ccccc3)c(C)c12	.	.	0%	.
Cc1cc(C)c2c(=O)c3c(oc2c1)C(=O)N(CCCOC(C)C)C3c1ccccc1F (configuration not stated)	.	.	0%	.
Cc1cc(NCc2ccccn2)n2nc(C)c(-c3ccccc3)c2n1	23µM*	-49%	6%	2
COC(=O)c1c(NC(=O)c2nc3nc(C)cc(C(F)F)n3n2)sc2c1CCC2	23µM*	-4%	-1%	4
Cc1ccc(C(=O)Nc2ccccc2C(=O)N2CC3(C)CC2CC(C)(C)C3)cc1 (configuration not stated)	23µM*	-37%	0%	-3
O=[N+]([O-])c1ccc(CN2CCCCCC2)cc1	-2%	-12%	0%	0
Clc1ccc2nc(-c3ccco3)c(Cc3ccsc3)n2c1	.	6%	11µM*	-1
CCCCOC(=O)c1ccc(OC(=O)c2sc3ncn(Cc4ccccc4Cl)c(=O)c3c2C)cc1	.	.	-1%	.
C[C@]12c3[nH]c4ccc(Cl)cc4c3CCN1C(=O)[C@@H](CC(=O)NCc1cccc(C(F)(F)F)c1)C[C@@H]2C(=O)N1CCCCC1	23µM*	-74%	-3%	0
O=C(c1ccc(F)cc1)c1cnc(Nc2ccccc2)s1	?	2µM*	3%	-3
Fc1ccc2nc(N3CCOCC3)sc2c1	?	11µM*	3%	-3
CC(C)Cn1c(N)c(C(=O)CSc2ccccc2)c(=O)n(C)c1=O	23µM*	5%	2%	-1
Cc1c(Cl)ccc2c(C(=O)NCCCn3nccc3C)cc(-c3ccccn3)nc12	18µM*	-35%	5%	-6
COc1ccc(C(=O)CSC(=S)N2CCCCC2)cc1	.	3.2µM*	-1%	-1
CCCc1cc(=O)n2[nH]c(-c3ccccc3)cc2n1	?	53%	6%	1
O=C(Cn1sc2ccccc2c1=O)Nc1ccccc1	.	-65%	?	-5
CC(=O)c1cccc(NC(=O)CN2C(=O)c3cccnc3Sc3ccccc32)c1	.	.	11%	.
O=C(Cn1ccn(-c2ccc(F)cc2)c(=O)c1=O)Nc1ccc(F)cc1	.	.	-1%	.
COCCCNC(=O)c1sc2ncnc(N3CCc4ccccc4C3)c2c1C	8.2µM*	-92%	7%	0
COc1ccc(CCNC(=O)c2ccc3c(c2)CCN3S(=O)(=O)c2ccc(C)cc2)cc1	.	.	1%	.
CC1CCN(c2c(NCC3CCC(C(=O)N4CCc5ccccc5C4)CC3)c(=O)c2=O)CC1 (configuration not stated)	9.2µM*	8%	0%	-3
Clc1ccsc1-c1csc(-c2cccnc2)n1	?	-7%	2.2µM*	0
c1ccc2c(c1)CCN(c1nc3ccccc3n3cnnc13)C2	?	-4%	13µM*	-1
CCOC(=O)c1ccc(NC(=O)CN(c2ccc(C)cc2)S(=O)(=O)c2ccc(OC)cc2)cc1	.	.	0%	.
COc1ccc(-n2cc(-c3ccccc3)c3c(N4CCOCC4)ncnc32)cc1	?	-82%	2%	-1
SMILES	ELG1 DNA repair	BRCA1 expr act	Nrf2 ARE act	IL-2 act
CCc1ccccc1NC(=O)C1CCN(S(=O)(=O)c2ccc3[nH]c(=O)ccc3c2)CC1	.	?	3%	.
Cc1ccc(NC(=O)c2nc[nH]c2C(=O)NCCCCCCNC(=O)c2[nH]cnc2C(=O)Nc2ccc(C)cc2)cc1	?	0%	0%	-4
c1ccc(-n2ncc3c2ncn2nc(-c4ccco4)nc32)cc1	?	?	10µM*	2
COc1ccc(OC)c(-c2nnc3n2N=C(c2ccc(OC(F)F)c(OCC4CC4)c2)CS3)c1	12µM*	-55%	0%	-1
O=C(Nc1ccc(N2CCCCC2)cc1)c1ccc2c(c1)OCCO2	?	23%	0%	-1
CN(C)/C=C/C(=O)c1ccc(Cl)s1	?	0%	8%	1
CCOC(=O)c1ccc(CNC(=O)CSc2nnc(-c3ccncc3)o2)cc1	0%	12%	4%	0
COC(=O)c1ccc(COc2ccc(/C=N/NC(N)=S)cc2)o1	15µM*	-10%	17%	0
Cc1ccc(-c2n[nH]c(=S)n2/N=C/C=C/c2ccccc2[N+](=O)[O-])cc1	0%	-54%	?	-3
C#CC(=O)N(c1cc(OC)ccc1OC)C(C(=O)NC1CCCC1)c1cccs1 (configuration not stated)	23µM*	-51%	?	-1
CCCCC(=O)Nc1ccc2nc(SCC(=O)N3CCOCC3)sc2c1	.	.	6%	.
CCOc1ccc(C(c2c(O)cc(C)n(CCOC)c2=O)N2CCN(c3ccccc3)CC2)cc1 (configuration not stated)	.	.	-1%	.
CCCCc1nn2c(=O)cc(COC(=O)c3cccs3)nc2s1	.	2%	5%	.
O=C(Nc1cnc2ccccn2c1=O)c1ccc(Cl)cc1	?	11µM*	0%	1
N#Cc1cccc(NC(=O)c2cc(C3CCCCN3S(=O)(=O)c3ccccc3)on2)c1 (configuration not stated)	.	17%	4%	-1
CCOc1ccccc1NC(=O)Nc1ccc2c(c1)OCO2	?	20%	0%	0
O=C(c1ccc(F)cc1)c1ccc(N2CCCC2)cc1	?	3.2µM*	2%	1
Cc1ccc2nc(CO)[nH]c2c1	.	5%	.	.
c1c2c(cc3sc(N4CCOCC4)nc13)OCO2	?	13%	0%	2
CSc1ccc(CCNC(=O)C2CCCN(S(=O)(=O)N(C)c3ccc(F)cc3)C2)cc1 (configuration not stated)	.	.	-1%	.
COC(=O)[C@@]1(Sc2ccc(C)cc2)CC(=O)N[C@@H]1c1ccc(Br)cc1	.	11%	2%	0
O=C(Nc1ccc2c(c1)CCC2)C1CCCN(c2ncccn2)C1 (configuration not stated)	?	?	3%	-3
Clc1ccc(-c2nnc(CCc3ccccc3)o2)c(Cl)c1	?	11µM*	3%	1
CCc1nc2oc3ccccc3c(=O)c2c(=O)n1-c1ccc(C)cc1	?	61%	?	0
COc1cc(NC(=O)c2c(C)oc3ncnc(N4CCCCC4)c23)cc(OC)c1	.	.	8%	.
SMILES	ELG1 DNA repair	BRCA1 expr act	Nrf2 ARE act	IL-2 act
CCn1c(=O)cc(OCC(=O)N2CCN(c3cccc(Cl)c3)CC2)c2ccccc21	.	13%	4%	.
Cc1cc(C)cc(NC(=O)C(NS(=O)(=O)c2cccc3nsnc23)c2ccccc2)c1 (configuration not stated)	.	.	1%	.
Cc1cc2cc(CCNC(=O)c3c(-c4ccccc4Cl)noc3C)c(=O)[nH]c2cc1C	13µM*	.	.	.
O=C(NCCNCCO)c1c(O)c2cccc3c2n(c1=O)CCC3	6.5µM*	16%	2%	-1
C=CCC[C@H](CCCCC)OC(=O)/C=C/[C@@H](O)[C@H](O)C[C@@H](O)CC=C	.	0%	8%	0
CCCn1c(N)c(C(=O)CN(C)CC(=O)Nc2ccccc2C(F)(F)F)c(=O)[nH]c1=O	9.2µM*	-7%	0%	-1
